# Screens: PubChem, National Center for Advancing Translational Sciences (NCATS)
# Rows were chosen to be rich in hits. Some 11% of all compounds tested hit in one or more screens of this group.
# Pf growth 48h – P. falciparum growth inhibition at 48 hours (one generation); P. falciparum luciferase growth in erythrocytes, 48 h; Potency, µM (highest dose often 28.7 µM), without a hit: at the highest dose activity change, negative = inhibition, actives largely listed as inhibitors; AID 504832; actives 5.9% (n = 310,000)
#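 First compound was added to culture medium, then infected red cells at 0.1% parasitemia and 2% hematocrit (final). After incubation at 37 C under 5% CO2, luciferase detection reagent was dispensed and light output recorded.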
# HCV inh – blocks hepatitis C virus; Huh7.5.1 HCVcc-Cre infection, luciferase reporter, 44 h; Potency, µM (series often up to 41.8 µM), without a hit: top-dose activity change, negative = inhibition, usual class: inhibitors; actives 3.4% (n = 340,000)
#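 A cell-based infection assay in which seeded cells (1,000 per well) receive test compound after 4 h, are inoculated with HCVcc-Cre at approximately 0.5 moi, and are incubated 44 h before luminescence detection.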
# AMA1 RON2 block – AMA1-RON2 (P. falciparum) interaction inhibition. AlphaScreen AMA1-biotinylated RON2 peptide binding. Potency, µM (series often up to 58.2 µM), without a hit: top-dose activity change, negative = inhibition, usual class: inhibitors. actives 0.2% (n = 360,000);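 note: 0% = vehicle wells and -100% = peptide control; nearly all actives have a fitted effect of over 45% in size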
#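 AMA1 (3D7) with his tag at 25 nM final met compounds first, then biotinylated RON2 peptide at 25 nM; detection used donor plus acceptor beads, 10 µg/mL apiece, read by AlphaScreen after 30 min at room temperature.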
# AmpC inh detg – blocks E. coli AmpC beta-lactamase in detergent assay. AmpC hydrolysis of nitrocefin, absorbance 480 nm, 0.01% Triton. actives 0.041% (n = 370,000). Potency, µM (highest dose often 114 µM), for inactives: at the highest dose activity change, negative = inhibition, hits mostly inhibitors;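 note: 0% = no-compound wells and -100% = no-enzyme wells; nearly all actives have a fitted effect of over 25% in size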
# Target sequence (P00811 whole entry, looked up): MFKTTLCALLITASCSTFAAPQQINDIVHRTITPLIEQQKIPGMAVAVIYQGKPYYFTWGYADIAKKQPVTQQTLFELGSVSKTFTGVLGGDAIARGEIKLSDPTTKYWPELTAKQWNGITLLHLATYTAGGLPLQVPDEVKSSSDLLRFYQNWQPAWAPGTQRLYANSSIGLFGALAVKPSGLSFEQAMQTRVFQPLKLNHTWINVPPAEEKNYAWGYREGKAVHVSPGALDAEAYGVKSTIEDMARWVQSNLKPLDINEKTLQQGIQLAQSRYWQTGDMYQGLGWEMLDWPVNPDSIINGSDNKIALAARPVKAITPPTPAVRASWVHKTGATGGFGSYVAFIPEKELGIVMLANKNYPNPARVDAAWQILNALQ
#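 AmpC (5.3 nM in the dispensed reagent) in 20 mM phosphate pH 7.0 with 0.01% (detergent screen) or 0.0001% Triton X-100 was preincubated with compounds for 15 min at room temperature. Nitrocefin was then added from an 800 uM solution, and hydrolysis was followed at 480 nm.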
# AmpC inh no detg – inhibitors of E. coli AmpC beta-lactamase without detergent; P00811; Potency, µM (top dose mostly 57.1 µM), for inactives: at the highest dose activity change, negative = inhibition, actives largely listed as inhibitors; AmpC nitrocefin hydrolysis, absorbance 480 nm, 0.0001% Triton; actives 0.52% (n = 330,000);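 note: plate controls were no compound for no effect and no enzyme for full effect; nearly all actives have a fitted effect of over 20% in size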
#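 20 mM phosphate pH 7.0 + 0.01% (detergent screen) or 0.0001% Triton X-100; 5.3 nM AmpC reagent; cpd preinc 15 min RT; nitrocefin (800 uM stock) to start; A480 q20 s × 4 min; Activity was normalised to no-enzyme and no-compound control wells.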
# Pf growth 96h – P. falciparum growth inhibition at 96 hour, primary screen for plastid delayed-death inhibitors. P. falciparum luciferase reporter growth, 96 h. Potency, µM (titrated, usually from 28.7 µM), for the others: top-dose activity change, negative = inhibition, actives largely listed as inhibitors. actives 6.9% (n = 320,000)
#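 Cell-based qHTS: luciferase-tagged P. falciparum in erythrocytes (2% hematocrit, 0.05% parasitemia final) incubated with compounds for 96 hours, 37 C, 5% CO2; luciferase detection reagent then added and luminescence measured.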
# Numbers without * were called inactive; ? = inconclusive; . = no result given; [ ] = another dose, or the depositor's remark. Calls come from the whole dose curve; as a rule, active = well fitted curve in the direction sought with a large enough effect; inconclusive = small, poorly fitted or top-dose-only effect, or another doubt; inactive = no such curve, though single readings can be large; an effect the other way counts as inactive or inconclusive. Unless noted, % is set by controls: 0 for no effect and ±100 for the full control effect; potency is the fitted concentration of half-maximal effect.
SMILES,Pf growth 48h,HCV inh,AMA1 RON2 block,AmpC inh detg,AmpC inh no detg,Pf growth 96h
CCOP(=O)(Nc1ccc2c(c1)C(=NNC(N)=S)c1ccccc1-2)OCC,.,11µM*,-6%,.,.,.
Cc1nc(-c2ccc(NC(=O)C(C)(C)C)cc2)c(-c2ccccc2)o1,.,?,6%,-10%,-8%,4.1µM*
O=C1[C@@H]2CSC(c3ccc(Cl)cc3)N2C(=O)N1c1ccccc1 (some centres undefined),.,.,.,0%,.,.
O=C(CSc1nc2ccccc2s1)N1c2ccccc2Sc2ccc(Cl)cc21,?,?,11%,-3%,-46%,5.9µM*
CCCN(C(=O)Cn1cnc2sc(C)c(S(=O)(=O)N3CCN(c4ncccn4)CC3)c2c1=O)c1cccc(C)c1,.,.,.,19%,.,.
COc1ccc(NC(=O)Cc2nc3ccccc3[nH]2)cc1,12µM*,16%,-5%,-1%,-4%,?
COc1ccc(CN(C(=O)Nc2cccc(Cl)c2)c2ccccn2)cc1OC,.,.,.,0%,.,.
CCN1CCN(CC(=O)N2N=C(c3cccs3)CC2c2ccc(OC)c(OC)c2)C(=O)C1=O (centres undefined),?,-27%,4%,?,122%,?
CCC(C)NC(=O)Cn1c(=O)n(CCCC(=O)NCc2ccc(C)cc2)c(=O)c2ccccc21 (centres undefined),.,.,.,7%,.,.
COC(=O)c1ccccc1NC(=O)C1COc2ccccc2O1 (centres undefined),-16%,?,19%,9%,-4%,-6%
COC(=O)c1c(C)cc(O)cc1O,.,11%,-1%,.,.,.
COc1cccc(C2NC(=O)NC(O)(C(F)(F)F)C2C(=O)c2cccnc2)c1OC (centres undefined),?,-22%,-17%,-2%,-8%,.
CCOC(=O)c1c(C)n(C)c2cc(-c3ccc(C)cc3)c(O)cc12,?,?,7%,-7%,-42%,?
COc1ccc(CCNc2nc3cc(OC)c(OC)cc3c3nc(-c4ccccc4)nn23)cc1OC,.,.,.,6%,.,.
CCOC(=O)C1=C(C)NC(C)=C(C(=O)OCC)C1c1cccs1,9.3µM*,1%,-15%,2%,-5%,9.3µM*
Cc1ccc(C2NC(=O)c3c(sc4c3CCN(C)C4)N2)s1 (centres undefined),-26%,18%,25%,1%,-12%,?
CCC(=O)OCc1cc(=O)n2nc(C3CC3)sc2n1,.,.,.,24%,.,.
COc1cc(Nc2c3c(nc4ccccc24)CCC3)cc(OC)c1OC,12µM*,?,0%,-3%,-26%,5%
COc1ccc(/C=N/NC(=O)CCSc2nc3ccccc3s2)cc1OC,-22%,10µM*,78%,-9%,1%,?
CS(=O)(=O)N(CC(=O)N1CCOCC1)Cc1ccc(Cl)cc1,-2%,-8%,-7%,-15%,1%,7.4µM*
COc1ccc(/C=N\NC(=O)c2ccc(-c3ccccc3)cc2)c(OC)c1OC,9%,?,-9%,-2%,-29%,0.83µM*
Cc1ccc(C(=O)COC(=O)C(Cc2c[nH]c3ccccc23)NC(=O)c2ccc(C(C)(C)C)cc2)cc1 (centres undefined),.,.,.,-9%,.,.
Nc1nnc(Cc2ccc(F)cc2)s1,10µM*,5%,0%,4%,-17%,2%
COc1ccc(NC(=S)N(CCc2ccc(OC)c(OC)c2)Cc2ccccn2)cc1,?,-9%,0%,3%,34%,12µM*
CN1CCN(S(=O)(=O)c2cccc(C(=O)Nc3ccccc3N3CCCC3)c2)CC1,-9%,-3%,-16%,2%,75%,-15%
SMILES,Pf growth 48h,HCV inh,AMA1 RON2 block,AmpC inh detg,AmpC inh no detg,Pf growth 96h
CCN(CC)CCCNC(=O)c1nn(C)c2c1CS(=O)(=O)c1ccccc1-2,.,.,.,5%,.,.
Fc1cccc(NCc2ccccc2-c2nnc(-c3ccccc3Cl)o2)c1,.,.,.,1%,.,.
CC(Cc1ccccn1)NC(=O)CCc1nnc(C2CCCCC2)o1 (centres undefined),0%,2%,1%,3%,4%,13µM*
CCOc1ccc(S(=O)(=O)N2CCC(c3ccncc3)CC2)cc1,.,.,.,8%,.,.
CCc1nc2c(cnn2-c2ccc(Cl)cc2)c(=O)n1-c1ccc(OC)c(Cl)c1,.,.,.,2%,.,.
CCN1CCCc2cc(CN(CCN3CCOCC3)C(=O)Nc3ccc(C)c(C)c3)ccc21,.,15%,11µM*,?,141%,?
CCCCCCCOc1ccc(-c2ccc(C#N)cn2)cc1,9%,1%,-11%,1%,-27%,6.6µM*
CC(C)(C)NC(=O)c1ccccc1-c1nc(-c2ccccc2Cl)no1,30%,-29%,1%,-10%,18%,2.1µM*
CCOC(=O)c1c(NC(=O)c2cc(-c3ccccc3)on2)sc2c1CCCC2,.,.,.,5%,.,.
O=C(Cn1nc(-c2ccc(Cl)cc2)c2ccccc2c1=O)NN1CCOCC1,18%,15%,9%,1%,18%,12%
O=C(Nc1nc(-c2nc3ccccc3s2)cs1)c1ccc(S(=O)(=O)N2CCOCC2)cc1,16%,11µM*,16%,4%,59%,16%
Cc1c(CC(=O)NCCc2ccc(Cl)cc2)c(=O)oc2c(C)c3occ(C(C)(C)C)c3cc12,.,.,.,15%,.,.
COc1ccc(C2C3=C(CCCC3=O)Nc3ccc4ncccc4c32)cc1OC (centres undefined),-27%,?,28%,-4%,17%,0.29µM*
CCN1CCCC1CNCC(O)COc1ccc(C(C)(C)C)cc1C (centres undefined),10µM*,?,5%,4%,35%,12µM*
COc1ccc2cc(C(=O)NCc3ccco3)c(=O)oc2c1,73%,0%,11%,1%,-23%,13µM*
O=C(NC1CCCCC1)N1CCN(c2ccc(Cl)cc2)CC1,?,?,-3%,?,19%,1.9µM*
CCOCCCNC(=O)c1cc2c(=O)n(CC)c3ccccc3c2s1,-29%[0.00184 µM],?,10%,2%,96%,0%
COc1cc(OC)c2c(-c3ccccc3)cc(=O)oc2c1C(CCN1CCN(c2ccccc2)CC1)c1ccc(N(C)C)cc1 (centres undefined),5.2µM*,?,7.9µM*,3%,69%,4.1µM*
Cn1c(=O)[nH]c(=O)c2c1nc(N1CCc3ccccc3C1)n2CCSc1nc2ccccc2s1,5.2µM*,-12%,-6%,?,-10%,57%
Cc1ccc(S(=O)(=O)Nc2ccc3c(c2)C(=O)N([C@H](C)CO)C[C@H](C)[C@@H](CN(C)C(=O)Nc2ccc(C(F)(F)F)cc2)O3)cc1,.,13µM*,3%,.,245%,.
COC(=O)c1ccc(NC(=O)CSc2n[nH]c(CC(C)C)n2)cc1,.,.,.,13%,.,.
CC[n+]1c(/C=C2\C=C(C)CC(C)(C)C2)sc2ccccc21,0.33µM*,6.3µM*,?,-8%,16%,?
